Screening data from PubChem.
ELG1 genotox = inducers of genotoxicity in HEK293T ELG1-luciferase cells | HEK293T ELG1-luciferase reporter, luminescence, 16 h | Potency, µM (top dose mostly 46 µM), actives largely listed as activators | hit rate 1.3% among 330,000 | AID 504466; also: nearly all actives have a fitted effect of over 60% in size
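HEK293T cells expressing luciferase-tagged ELG1 were exposed to compound or DMSO vehicle for 16 hr at 37 °C and 5% CO2. Luciferase activity was then measured with ONE-Glo after 30 min at room temperature.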
NPC1 promoter act = activators of NPC1 promoter | hit rate 2.4% among 320,000 | Potency, µM (doses to about 9.22 µM), actives largely listed as activators | Huh7 NPC1 promoter luciferase reporter, 24 h; also: nearly all actives have a fitted effect of over 60% in size
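Stably transfected Huh7 (NPC1 promoter→luciferase), 1500 cells/well in Opti-MEM + 10% FBS, 2 h settle, then compound 24 h at 37 °C. Luminescence after 10 min with Amplite reagent.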
FLuc modulator = inhibits or activates purified firefly luciferase, miR-21 counter-screen; purified FLuc, Km substrates, luminescence inhibition; Potency, µM (titrated, usually from 57.5 µM), usual class: inhibitors; hit rate 6.9% among 360,000; AID 588342; also: nearly all actives have a fitted effect of over 55% in size
Target sequence (P08659 whole entry, looked up): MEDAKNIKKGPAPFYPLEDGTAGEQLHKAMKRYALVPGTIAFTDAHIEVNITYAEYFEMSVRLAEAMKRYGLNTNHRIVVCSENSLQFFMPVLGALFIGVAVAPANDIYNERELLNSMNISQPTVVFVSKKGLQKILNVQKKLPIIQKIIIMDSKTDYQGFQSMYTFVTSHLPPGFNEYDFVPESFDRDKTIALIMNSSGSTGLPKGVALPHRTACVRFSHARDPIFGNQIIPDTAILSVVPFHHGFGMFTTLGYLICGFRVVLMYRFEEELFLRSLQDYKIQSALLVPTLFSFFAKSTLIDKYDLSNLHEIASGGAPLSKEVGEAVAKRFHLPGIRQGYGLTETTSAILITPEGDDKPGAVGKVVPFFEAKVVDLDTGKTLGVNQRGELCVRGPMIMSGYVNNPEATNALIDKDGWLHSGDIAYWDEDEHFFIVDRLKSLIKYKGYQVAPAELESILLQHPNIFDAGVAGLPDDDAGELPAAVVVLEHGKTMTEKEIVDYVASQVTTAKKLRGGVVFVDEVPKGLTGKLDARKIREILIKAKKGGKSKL
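Purified P. pyralis luciferase, 10 nM final, with Km-level 10 uM D-luciferin and 10 uM ATP in 50 mM Tris acetate pH 7.5, 10 mM Mg acetate, 0.01% Tween-20, 0.05% BSA; 6-point qHTS titration about 60 µM downward; luminescence read.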
SMN2 splice up = SMN2 splice variant enhancement; HEK293 SMN2-luciferase splicing reporter, luminescence, 30-36 h; Potency, µM (series often up to 46.1 µM), usual class: activators; hit rate 2.8% among 210,000; AID 1458; also: nearly all actives have a fitted effect of over 55% in size
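qHTS luciferase splicing reporter: luminescence rises when SMN2 exon 7 is included in transfected HEK293 cells. Compound exposure lasted 30-36 h at 37C, with 4.5 mM final sodium butyrate as control, followed by a ONE-Glo read.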
Rab9 prom act = activates the Rab9 promoter | Huh7 Rab9 promoter-luciferase reporter, luminescence, 24 h | Potency, µM (doses to about 9.22 µM), most hits filed as activators | hit rate 2.8% among 320,000; also: nearly all actives have a fitted effect of over 60% in size
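Stable Rab9-luc Huh7, 1500 cells/well, 2 h settle; cmpd in DMSO, 24 h, 37 °C/5% CO2; luciferase reagent 10 min RT; luminescence.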
A number is an active result; i = inactive; ? = inconclusive; nt = not tested or not shown; [ ] = another dose, or the depositor's remark. The list is not random: actives were taken first. Their share in the collection is about 7.4%. Calls follow the shape of the dose curve; as a rule, active = well fitted curve in the direction sought with a large enough effect; inconclusive = small, poorly fitted or top-dose-only effect, or another doubt; inactive = no such curve, though single readings can be large; an effect the other way counts as inactive or inconclusive.

SMILES	ELG1 genotox	NPC1 promoter act	FLuc modulator	SMN2 splice up	Rab9 prom act
CC1CC(C)CN(C(=O)c2cc3c(s2)CCC3)C1 (stereo not given)	i	i	i	i	i
CCc1ccccc1N(C)C(=O)C1CCCN(c2ncnc3c2nc2n3CCCCC2)C1 (stereo not given)	nt	nt	i	nt	nt
CCc1ccc2[nH]c(C(=O)Nc3ccc4c(c3)OCO4)cc2c1	i	?	2.7µM	nt	i
CCOC(=O)c1ccc2ncc(-c3ccccc3)nc2c1	10µM	3.2µM	5.4µM	i	3.5µM
O=c1oc(-c2ccc(Br)cc2)nc2ccccc12	?	2.2µM	?	nt	3.2µM
CCOc1ccc(/C=C2\NC(=S)NC2=O)cc1	i	i	17µM	nt	i
COc1cccc2sc(N3CCN(C(=O)CS(=O)(=O)c4ccc(Cl)cc4)CC3)nc12	nt	nt	i	nt	nt
C[C@@]1(C(NS(=O)(=O)c2cccc3cccnc23)c2ccc(-c3ccccc3)cc2)C[C@H]1C1CCCCC1 (stereo not given in full)	nt	nt	nt	i	nt
Cc1ccsc1C(=O)Nc1ccc(OCc2ccccc2)cc1	?	1.6µM	1.5µM	nt	1.1µM
Fc1cccc(/C=N/Nc2nc3ccccc3[nH]2)c1	?	?	8.49µM	?	3.16µM
COc1cc(/C=C2\SC(N)=NC2=O)cc(Br)c1O	i	i	i	nt	i
Cc1nn(C)cc1/C=N/NC(=S)Nc1ccccc1	i	?	5.4µM	i	2µM
COc1ccc2sc(NC(=O)c3ccco3)nc2c1	?	0.501µM	0.757µM	?	0.355µM
Cn1c(SCc2ccccc2F)nc2cccnc21	?	1.4µM	9.5µM	13µM	2.2µM
Cc1ccc(-c2nnn(CC(=O)N(c3ccccc3)C(C(=O)NC3CCCC3)c3ccncc3)n2)o1 (stereo not given)	i	i	i	nt	i
Cn1c2ccccc2c2cc([N+](=O)[O-])ccc21	i	i	i	nt	i
N#Cc1ccc(/C=C/C(=O)c2cccnc2)cc1	?	i	i	i	i
Cc1ccc2nc(-c3ccc(NC(=O)c4ccco4)cc3)[nH]c2c1	2.1µM	1.6µM	3µM	7.9µM	3.5µM
Cc1cc(C)n2nc(SCC(=O)NC3CCCCC3C)nc2n1 (stereo not given)	i[9.26 µM]	i	i	nt	i
COc1ccccc1NS(=O)(=O)c1cc2c(cc1Cl)NC(=O)CO2	nt	nt	i	nt	nt
CCCCCCCCCCCCC/C=C/[C@@H](O)[C@H](CO)NCCCCCCCC	nt	nt	nt	i	nt
COc1ccccc1N=NC1C(=O)N(C(N)=S)N=C1C (stereo not given)	i	i	?	nt	i
CCCC(=O)N1CCN(c2nc3ccc(CC)cc3s2)CC1	i	?	13µM	nt	?
O=C(NCCc1ccccc1Cl)c1ccc2c(=O)n(-c3ccccc3)c(=O)[nH]c2c1	nt	nt	i	i	nt
O=C(CN1CCOCC1)Nc1ccc2c(c1)CCC2	i	i	?	nt	i
SMILES	ELG1 genotox	NPC1 promoter act	FLuc modulator	SMN2 splice up	Rab9 prom act
CCOC(=O)Cc1csc(NC(=O)COc2ccc(C)c(C)c2)n1	?	i	?	nt	i
O=C1OC(/C=C/c2ccc(Cl)cc2)=NC/1=C/c1ccco1	i	i	i	i	i
N#Cc1cccc(NS(=O)(=O)c2ccccc2Cl)c1	i	i	i	nt	i
O=C(Cc1ccccc1)Nc1nccs1	i	i	i	nt	i
CCC1=Nc2ccccc2-c2nnc(SC)nc2O1	i	i	i	2µM	i
CNC(=O)c1ccc(-c2nc(-c3ccccc3)cs2)cc1	?	?	9.53µM	15.8µM	3.98µM
O=C(NCCc1ccccc1)c1cnc(Cl)c(Cl)c1	i	i	23.9µM	nt	i
Cc1csc2ncc(C(=O)Nc3cccc(C(F)(F)F)c3)c(=O)n12	?	i	i	?	i
O=C(Nc1ccc(N2CCOCC2)cc1)c1ccc([N+](=O)[O-])o1	9.2µM	1.41µM	8.49µM	nt	1.58µM
CC(=O)c1cccc(NC(=S)NCCCCc2ccccc2)c1	i	i	i	nt	i
Clc1ccc(-c2ccc(CN3CCCCC3)o2)cc1	i	i	?	nt	i
COc1ccccc1NC(=O)c1csc2c1CCCC2	i	i	19µM	i	i
CCOC(=O)c1sc(Nc2ccccc2)nc1C	16µM	4µM	15µM	i	4µM
O=C(Nc1nc(-c2ccccc2)cs1)C1CCCO1 (stereo not given)	?	?	24µM	?	i
COc1ccc2nc(NC(=O)CCNC(=O)c3ccccc3Cl)sc2c1	i	i	19µM	15.8µM	i
C=CCc1cccc(CNn2cnnc2)c1O	i	i	i	nt	i
